Here are results for 6 molecules from PubChem BioAssay.

Experiment [1] deals with Plasmodium falciparum Sir2 (PF13_0152, Sir2A). Nature of the experiment: Plasmodium falciparum Sir2A binding compounds – biochemical, small-molecule microarray, 635 nm fluorescence, primary screen (AID 1098).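 Also: score merges spot fluorescence intensity with its signal-to-noise ratio.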 Particulars: fluorescence 635 nm, higher = more signal.
Experiment [2] is described as follows: probe aDKK1 binding to arrayed compounds – biochemical, biotinylated probe, 635/667 nm fluorescence, primary screen (AID 1099).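 Also: score merges 667nm spot fluorescence with signal to noise across triplicate slides.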 To be noted: small-molecule microarray, higher = more signal.
A short description of experiment [3]: probe aCHRDL2 binding to arrayed compounds – biochemical, biotinylated probe, 635/667 nm fluorescence, primary screen (AID 1100). Particulars: small-molecule microarray, higher = more signal.
The nature of experiment [4]: change in splice reporter luminescence, either direction, cell-based, HEK293, spliceosome inhibition project, primary screen (AID 1101).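 Also: HEK293 cells carrying a splicing-competent luciferase reporter gene; test concentration not given here.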 Particulars: HEK293 splicing luciferase reporter, 24 h, higher = more signal, called active from +8 up or from −8 down.
For experiment [5], the target named is Fibroblast growth factor 10 (Homo sapiens) (UniProt O15520). Briefly: compounds binding fibroblast growth factor 10 – biochemical, small-molecule microarray, 635 nm fluorescence, primary screen (AID 1102). To be noted: FGF10 binding, fluorescence 635 nm, higher = more signal.
Experiment [6] has as its system glycogen synthase kinase-3 (GSK3A per assay name; protocol says GSK3B). Briefly: compounds binding glycogen synthase kinase-3 – biochemical, small-molecule microarray, 635 nm fluorescence, GSK3A, primary screen (AID 1103). Also: the record names both GSK3A and GSK3B. Particulars: fluorescence 635 nm, higher = more signal.
Experiment [7] deals with Epidermal growth factor receptor (Homo sapiens) (UniProt P00533). Briefly: compounds binding epidermal growth factor receptor – biochemical, small-molecule microarray, 635 nm fluorescence, primary screen (AID 1104).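 Also: score merges 667 nm emission intensity with spot signal to noise over triplicate slides.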 To be noted: EGFR binding, higher = more signal.
In experiment [8] the target is Follistatin-related protein 3 (Homo sapiens) (UniProt O95633). Nature of the experiment: compounds binding follistatin-related protein 3 – biochemical, small-molecule microarray, 635 nm fluorescence, primary screen (AID 1105).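 Also: score merges emission near 667 nm and signal to noise per printed spot across three slides.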 Particulars: FSTL3 binding, higher = more signal.
The target of experiment [9] is Dickkopf-related protein 1 (Homo sapiens) (UniProt O94907). Nature of the experiment: small molecules binding DKK1 protein – biochemical, small-molecule microarray, 635 nm fluorescence scan, primary screen (AID 1106).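 Also: score merges emission near 667 nm with signal to noise over three replicate slides.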 Particulars: higher = more signal.
The subject of experiment [10] is Inhibin beta A chain (activin A). Nature of the experiment: small molecules binding activin A – biochemical, small-molecule microarray, 635 nm fluorescence scan, primary screen (AID 1107).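 Also: mouse activin A protein probed at 4.33 µg/mL on printed slides; score merges bound-protein fluorescence near 667 nm with spot signal-to-noise.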 To be noted: INHBA, higher = more signal.
Experiment [11] concerns Human papillomavirus type 1a protein E7 (residues 44-93). Briefly: small molecules binding HPV E7 44-93 – biochemical, small-molecule microarray, residues 44-93, 635 nm fluorescence, primary screen (AID 1108).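 Also: E7 fragment applied at 1 µg/mL in TBST for 1 h at 4 C; score combines spot fluorescence with its signal to noise ratio.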 Particulars: fluorescence 635 nm, higher = more signal.
The nature of experiment [12]: hepatitis C replication reporter changes, two-sided – Huh7 cells, luciferase reporter, HCV replication inhibitor project, primary screen (AID 1109).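 Also: huh7 hepatoma cells harbouring a luciferase neomycin HCV replicon reporter; luciferase luminescence as measure of HCV replicon replication; test concentration not given here.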 Particulars: Huh7 HCV replicon luciferase reporter, 48 h; higher = more signal.
The target in experiment [13] is Left-right determination factor 2 (Homo sapiens) (UniProt O00292). Nature of the experiment: small molecules binding LEFTY2 protein – biochemical, small-molecule microarray, 635 nm fluorescence scan, primary screen (AID 1110). Particulars: higher = more signal.
The target in experiment [14] is Calmodulin-1 (Homo sapiens) (UniProt P0DP23). Briefly: small molecules binding calmodulin-1 with EGTA – biochemical, small-molecule microarray, Cy5-labelled CALM1, profiling panel (AID 1111).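 Also: labelled calmodulin applied in Tris saline Tween buffer holding calcium plus EGTA and DTT.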 To be noted: Cy5-CALM1 binding fluorescence, higher = more signal.
For experiment [15] the target is unchanged. Nature of the experiment: small molecules binding Ca-loaded calmodulin-1 – biochemical, small-molecule microarray, Cy5-labelled CALM1, plus calcium, artefact control for SMM control-protein annotation, profiling panel (AID 1112).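 Also: score merges spot fluorescence with signal to noise from triplicate slides.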 Particulars: Cy5-CALM1 binding fluorescence, higher = more signal.
Experiment [16] is described as follows: probe aWnt5a binding to arrayed compounds – biochemical, biotinylated probe, 635/667 nm fluorescence, primary screen (AID 1113).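 Also: score merges 667 nm fluorescence intensity with signal-to-noise per printed feature.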 To be noted: small-molecule microarray, higher = more signal.
Experiment [17] can be described thus: probe aShh binding to arrayed compounds – biochemical, biotinylated probe, 635/667 nm fluorescence, primary screen (AID 1114).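 Also: probe is biotin-labelled aShh protein from a stem cell growth factor screen; measures binding of labelled protein to compounds printed on the slide; score merges feature fluorescence at 667 nm with signal-to-noise.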 Particulars: small-molecule microarray, higher = more signal.
The nature of experiment [18]: probe aNog binding to arrayed compounds – biochemical, biotinylated probe, 635/667 nm fluorescence, primary screen (AID 1115).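 Also: probe is biotinylated aNog protein used at 0.15 µg/mL for 1 h at 4 C; z-score combines 667 nm fluorescence of each spot with its signal to noise.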 To be noted: small-molecule microarray, higher = more signal.
Experiment [19] deals with Torsin-1A-interacting protein 1 (Homo sapiens) (UniProt Q5JTV8). Briefly: compound microarray binding of lysate hLAP1 – cell lysate, small-molecule microarray, COS7 lysate, 635/667 nm fluorescence, primary screen (AID 1116). Particulars: 635 nm fluorescence, higher = more signal.
The target in experiment [20] is Alpha-bungarotoxin (Bungarus multicinctus) (UniProt P60615). Briefly: compounds binding labelled alpha-BTX control protein – biochemical, small-molecule microarray, Alexa647 label, 635/667 nm fluorescence, artefact control for SMM control protein annotation, profiling panel (AID 1117). Particulars: alpha-BTX-A647 binding fluorescence, higher = more signal.

Structures are written as SMILES. The source made the active and inactive calls.

Dickkopf-related protein 1 (Homo sapiens), sequence (O94907 whole entry, looked up): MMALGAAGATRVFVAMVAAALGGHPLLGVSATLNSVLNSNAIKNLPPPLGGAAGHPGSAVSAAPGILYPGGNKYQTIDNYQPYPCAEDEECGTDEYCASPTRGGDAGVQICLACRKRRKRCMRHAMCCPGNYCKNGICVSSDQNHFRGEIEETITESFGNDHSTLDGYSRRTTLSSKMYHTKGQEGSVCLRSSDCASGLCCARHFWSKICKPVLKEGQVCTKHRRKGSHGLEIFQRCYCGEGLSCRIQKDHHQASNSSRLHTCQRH
Follistatin-related protein 3 (Homo sapiens), sequence (O95633 whole entry, looked up): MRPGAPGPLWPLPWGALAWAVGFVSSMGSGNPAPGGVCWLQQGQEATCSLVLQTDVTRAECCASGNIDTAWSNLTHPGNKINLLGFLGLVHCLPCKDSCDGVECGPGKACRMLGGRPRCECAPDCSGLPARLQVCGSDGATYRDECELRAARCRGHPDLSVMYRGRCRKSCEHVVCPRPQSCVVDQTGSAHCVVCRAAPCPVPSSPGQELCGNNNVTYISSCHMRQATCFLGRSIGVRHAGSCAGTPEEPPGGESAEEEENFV
Left-right determination factor 2 (Homo sapiens), sequence (O00292 whole entry, looked up): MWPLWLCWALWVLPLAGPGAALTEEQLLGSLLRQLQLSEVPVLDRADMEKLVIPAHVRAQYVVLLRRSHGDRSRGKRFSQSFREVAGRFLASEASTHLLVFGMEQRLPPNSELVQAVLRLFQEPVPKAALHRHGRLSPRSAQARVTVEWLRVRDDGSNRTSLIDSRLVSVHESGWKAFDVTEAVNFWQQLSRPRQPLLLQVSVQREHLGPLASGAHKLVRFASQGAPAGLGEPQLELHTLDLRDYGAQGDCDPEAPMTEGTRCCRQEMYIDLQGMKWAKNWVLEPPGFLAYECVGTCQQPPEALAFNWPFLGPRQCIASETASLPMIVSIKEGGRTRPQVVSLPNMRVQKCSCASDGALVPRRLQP
Alpha-bungarotoxin (Bungarus multicinctus), sequence (P60615 whole entry, looked up): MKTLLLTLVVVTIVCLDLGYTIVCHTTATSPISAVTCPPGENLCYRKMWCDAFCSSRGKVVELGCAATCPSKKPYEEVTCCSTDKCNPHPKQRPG
Epidermal growth factor receptor (Homo sapiens), sequence (P00533 whole entry, looked up): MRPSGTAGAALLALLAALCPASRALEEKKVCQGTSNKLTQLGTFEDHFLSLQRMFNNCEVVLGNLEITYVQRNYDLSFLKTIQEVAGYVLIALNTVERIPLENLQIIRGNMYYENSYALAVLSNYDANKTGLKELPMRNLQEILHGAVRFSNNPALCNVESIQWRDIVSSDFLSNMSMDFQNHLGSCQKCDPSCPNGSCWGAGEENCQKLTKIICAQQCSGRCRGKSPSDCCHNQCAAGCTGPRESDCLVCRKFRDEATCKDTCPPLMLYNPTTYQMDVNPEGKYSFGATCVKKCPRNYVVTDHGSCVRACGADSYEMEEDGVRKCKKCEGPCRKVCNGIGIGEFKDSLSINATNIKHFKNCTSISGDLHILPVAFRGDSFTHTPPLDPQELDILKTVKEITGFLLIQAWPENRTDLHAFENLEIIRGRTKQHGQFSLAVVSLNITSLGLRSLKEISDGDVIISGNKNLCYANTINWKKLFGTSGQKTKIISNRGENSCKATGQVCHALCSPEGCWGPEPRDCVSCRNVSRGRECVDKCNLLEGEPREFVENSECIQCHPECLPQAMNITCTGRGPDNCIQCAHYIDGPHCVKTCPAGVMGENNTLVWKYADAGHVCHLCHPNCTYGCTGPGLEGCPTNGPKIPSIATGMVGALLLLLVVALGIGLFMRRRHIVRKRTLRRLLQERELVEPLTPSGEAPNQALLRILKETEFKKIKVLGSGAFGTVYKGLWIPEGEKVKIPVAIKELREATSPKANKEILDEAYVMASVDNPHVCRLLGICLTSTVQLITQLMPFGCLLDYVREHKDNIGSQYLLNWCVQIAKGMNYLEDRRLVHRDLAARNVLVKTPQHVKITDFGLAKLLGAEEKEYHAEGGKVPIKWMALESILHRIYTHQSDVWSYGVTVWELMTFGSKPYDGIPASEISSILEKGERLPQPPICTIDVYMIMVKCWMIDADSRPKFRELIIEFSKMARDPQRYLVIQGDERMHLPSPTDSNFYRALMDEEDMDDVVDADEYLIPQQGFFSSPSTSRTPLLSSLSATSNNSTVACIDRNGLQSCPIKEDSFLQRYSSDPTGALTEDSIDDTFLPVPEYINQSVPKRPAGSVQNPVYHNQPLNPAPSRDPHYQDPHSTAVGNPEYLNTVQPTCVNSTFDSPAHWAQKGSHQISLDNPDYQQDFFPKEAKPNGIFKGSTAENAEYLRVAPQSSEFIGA
Torsin-1A-interacting protein 1 (Homo sapiens), sequence (Q5JTV8 whole entry, looked up): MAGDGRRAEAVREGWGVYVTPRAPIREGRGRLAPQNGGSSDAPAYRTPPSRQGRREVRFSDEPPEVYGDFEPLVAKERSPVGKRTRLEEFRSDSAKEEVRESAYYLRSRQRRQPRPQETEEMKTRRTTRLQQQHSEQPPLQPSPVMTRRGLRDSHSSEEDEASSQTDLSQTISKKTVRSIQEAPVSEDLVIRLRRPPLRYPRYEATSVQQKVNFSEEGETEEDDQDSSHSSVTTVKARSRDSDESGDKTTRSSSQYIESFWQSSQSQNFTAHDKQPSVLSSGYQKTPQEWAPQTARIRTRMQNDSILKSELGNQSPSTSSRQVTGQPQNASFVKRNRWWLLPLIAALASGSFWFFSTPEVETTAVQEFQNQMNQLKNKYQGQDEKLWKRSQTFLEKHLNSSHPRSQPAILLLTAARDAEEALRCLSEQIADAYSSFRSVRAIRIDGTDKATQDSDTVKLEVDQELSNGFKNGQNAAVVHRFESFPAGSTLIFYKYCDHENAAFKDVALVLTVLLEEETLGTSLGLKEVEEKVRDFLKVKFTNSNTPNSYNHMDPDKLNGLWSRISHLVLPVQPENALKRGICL
Fibroblast growth factor 10 (Homo sapiens), sequence (O15520 whole entry, looked up): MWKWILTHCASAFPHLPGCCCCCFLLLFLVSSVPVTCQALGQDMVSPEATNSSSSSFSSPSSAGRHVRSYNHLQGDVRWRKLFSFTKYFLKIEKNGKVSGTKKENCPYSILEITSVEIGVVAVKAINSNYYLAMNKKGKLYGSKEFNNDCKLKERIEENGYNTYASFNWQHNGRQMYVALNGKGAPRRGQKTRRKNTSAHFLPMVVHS

As to `COc1ccc([Si](C)(C)[C@@H]2[C@@H](CCn3cc([C@H](O)c4ccccc4)nn3)O[C@]3(C(=O)N(Cc4cccc(N5C(=O)c6cccc7cccc5c67)c4)c4ccccc43)[C@H]2C)cc1`, the composite z-score in experiment [1] is -0.225; in experiment [2], -0.0463; in experiment [3], 0.575; in experiment [5], -0.365; in experiment [6] it was -0.83; in experiment [7], -1.32. Further, the composite z-score in [8] was -0.607; in experiment [9], -1.02; in experiment [10], -0.317; in experiment [11], 1.04; in experiment [13] it was -1.54; in experiment [14], 0.114. Moreover, the composite z-score in experiment [15] is 0.364; in experiment [16], -0.232; in experiment [17] it was -0.221; in experiment [18], 0.262; in experiment [19], -0.364; in [20], 0.0544. Further, the z-score in experiment [4] was 1.41 (inactive); in experiment [12] it was -2.89.
Consider `CCCCC(=O)N(CCN1CCOCC1)[C@@H]1CC(C(=O)NCCO)=C[C@H](Oc2c(I)cc(CO)cc2OC)[C@H]1O`, for which the composite z-score in experiment [1] was 0.787; in [2] it was -0.309; in [3], -0.764; in [5], 0.318; in experiment [6] it was 0.725; in experiment [7], 0.349. In addition, the composite z-score in experiment [8] is 0.412; in experiment [9] it was 0.817; in [10], 0.0845; in experiment [11], 0.33; in [13], 0.653; in experiment [14], -0.282. The composite z-score in [15] was -0.598; in experiment [16] it was -0.19; in experiment [17], -0.358; in [18], -0.31; in experiment [19] it was -0.0458; in [20] it was 0.354. Also, the z-score in [4] was 0.751 (inactive); in experiment [12], 0.282.
Take `COC(=O)C1=CC(CCCO)=CC(C)N(Cc2cccc(OC(F)(F)F)c2)C=C1C(=O)OC` (stereo not given): the composite z-score in experiment [1] was 0.325; in experiment [2], 0.116; in experiment [3], 0.259; in experiment [5] it was 0.278; in [6] it was -0.606; in experiment [7], -0.94. Also, the composite z-score in [8] is 0.0535; in experiment [9], -0.695; in experiment [10], 0.383; in experiment [11] it was 1.35; in [13], -0.708; in [14], 1.02. Moreover, the composite z-score in experiment [15] was 1.15; in experiment [16] it was -0.0643; in [17] it was 0.0929; in [18], 0.716; in experiment [19], 0.595; in [20], 0.498. Moreover, the z-score was -0.488 (inactive) in experiment [4] and -0.307 in experiment [12].
With `COC(=O)[C@@]1(Cc2ccc(F)cc2)[C@H]2c3cc(C(=O)N(C)C)n(Cc4ccc(O)c(OC)c4)c3C[C@H]2CN1C(=O)c1ccccc1`, the composite z-score in experiment [1] amounted to 0.472; in experiment [2] it was 0.0331; in experiment [3] it was 0.128; in experiment [5], 0.448; in experiment [6], 0.538; in [7] it was 0.269. Besides, the composite z-score was 0.0792 in experiment [8]; 0.134 in experiment [9]; 0.937 in experiment [10]; 0.347 in [11]; -0.0182 in experiment [13]; 1.17 in [14]. Moreover, the composite z-score is -0.0337 in experiment [15]; 0.0776 in [16]; 0.207 in experiment [17]; -0.186 in experiment [18]; -0.105 in experiment [19]; 0.412 in experiment [20]. Moreover, the results for the z-score in experiment [4] and in [12] were -4.34 (inactive) and -1.05, respectively.
On to `COCCOC(=O)N1C(=O)[C@@]2(c3cc(C#Cc4ccc(OC)cc4)ccc31)[C@H](c1ccc(OCCO)cc1)N1[C@H](c3ccccc3)[C@H](c3ccccc3)OC(=O)[C@H]1[C@@H]2C(=O)Nc1nc2ccccc2s1`, for which the composite z-score in experiment [1] was found to be 0.181; in [2] it was 0.636; in experiment [3], 0.533; in experiment [5], 1.06; in experiment [6] it was 0.506; in experiment [7] it was 0.397. Further, the composite z-score stood at 0.805 in experiment [8]; 0.154 in experiment [9]; 0.598 in experiment [10]; 1.34 in experiment [11]; 0.225 in [13]; 1.91 in experiment [14]. Also, the composite z-score turned out to be 0.487 in experiment [15]; 0.0017 in experiment [16]; 1.52 in experiment [17]; 0.0044 in [18]; 0.699 in [19]; 0.885 in experiment [20]. Also, the z-score in experiment [4] is -0.697 (inactive); in [12], -1.54.
On to `COC(=O)C(CC#Cc1ccc2c(c1)[C@]1(C(=O)N2)[C@H](c2ccc(OCCO)cc2)N2[C@H](c3ccccc3)[C@H](c3ccccc3)OC(=O)[C@H]2[C@@H]1C(=O)N1CCN(c2ncccn2)CC1)C(=O)OC`, for which the composite z-score in experiment [1] is 1.35; in experiment [2], 0.841; in [3], 0.782; in experiment [5], 1.14; in experiment [6], 1.32; in [7], 0.331. Moreover, the composite z-score in experiment [8] turned out to be 1.37; in experiment [9], 0.982; in [10] it was 0.53; in experiment [11], 0.233; in experiment [13] it was 1.28; in [14], 1.48. Besides, the composite z-score in [15] is 0.43; in [16], -0.0286; in [17], 0.214; in experiment [18] it was -0.889; in experiment [19] it was 1.2; in experiment [20] it was 1.3. Further, the values for the z-score in experiment [4] and in experiment [12] were 0.0768 (inactive) and -1.49, respectively.
